The values below come from the supplement of paper PMC9492666.

Where a name gives a salt, the structure may show the parent alone.
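Also: viability read by CCK-8 kit in 96-well plates, part of a combination screen pairing lipid-metabolism-targeting compounds with erastin.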

In this assay the test system is MDA-MB-231. Nature of the assay: relative cell viability, compound + erastin, vs DMSO (fraction of DMSO control); higher = less growth inhibition. Particulars: 72 h.
For the compound `C[C@H](CCCC(C)(C)O)[C@H]1CC[C@H]2[C@@H]3CC=C4C[C@@H](O)CC[C@]4(C)[C@H]3CC[C@]12C` [25-Hydroxycholesterol] + CCOc1ccccc1-n1c(C(C)N2CCN(C(=O)COc3ccc(Cl)cc3)CC2)nc2ccccc2c1=O [erastin], the relative cell viability worked out at 0.483.

With `O=C(NC1CCN(CCCCC2(C(=O)NCC(F)(F)F)c3ccccc3-c3ccccc32)CC1)c1ccccc1-c1ccc(C(F)(F)F)cc1` [Lomitapide] + CCOc1ccccc1-n1c(C(C)N2CCN(C(=O)COc3ccc(Cl)cc3)CC2)nc2ccccc2c1=O [erastin], the relative cell viability came to 0.436.

Take `COC(=O)c1sccc1S(=O)(=O)Nc1ccc(Nc2ccccc2)cc1OC` + CCOc1ccccc1-n1c(C(C)N2CCN(C(=O)COc3ccc(Cl)cc3)CC2)nc2ccccc2c1=O [erastin]: the relative cell viability was 1.1.

Regarding `O=C(O)Cc1cccc(OCCCN(Cc2cccc(C(F)(F)F)c2Cl)CC(c2ccccc2)c2ccccc2)c1` + CCOc1ccccc1-n1c(C(C)N2CCN(C(=O)COc3ccc(Cl)cc3)CC2)nc2ccccc2c1=O [erastin], the relative cell viability was 0.478.

In the case of `CC(C)CCC[C@@H](C)[C@H]1CC[C@H]2[C@@H]3CC=C4C[C@@H](O)CC[C@]4(C)[C@H]3CC[C@]12C` [Cholesterol] + CCOc1ccccc1-n1c(C(C)N2CCN(C(=O)COc3ccc(Cl)cc3)CC2)nc2ccccc2c1=O [erastin], the relative cell viability is 0.953.

As to `O=c1c(O[C@@H]2O[C@H](CO)[C@@H](O)[C@H](O)[C@H]2O)c(-c2ccc(O)cc2)oc2cc(O)cc(O)c12` [Astragalin] + CCOc1ccccc1-n1c(C(C)N2CCN(C(=O)COc3ccc(Cl)cc3)CC2)nc2ccccc2c1=O [erastin], the relative cell viability is 0.749.

On to `CC(C)c1cc(C(C)C)c(CC(=O)NS(=O)(=O)Oc2c(C(C)C)cccc2C(C)C)c(C(C)C)c1` [Avasimibe] + CCOc1ccccc1-n1c(C(C)N2CCN(C(=O)COc3ccc(Cl)cc3)CC2)nc2ccccc2c1=O [erastin], for which the relative cell viability came to 0.791.

Turning to `O=C(O)CCn1c2c(c3ccccc31)C[C@H](NS(=O)(=O)c1ccc(F)cc1)CC2` [Ramatroban] + CCOc1ccccc1-n1c(C(C)N2CCN(C(=O)COc3ccc(Cl)cc3)CC2)nc2ccccc2c1=O [erastin], the relative cell viability amounted to 0.806.

For the compound `COc1ccc(-c2cc(=O)c3c(O)c(OC)c(OC)c(OC)c3o2)cc1OC` + CCOc1ccccc1-n1c(C(C)N2CCN(C(=O)COc3ccc(Cl)cc3)CC2)nc2ccccc2c1=O [erastin], the relative cell viability was 0.784.

With `O=S(=O)(c1ccccc1)N(CC(F)(F)F)c1ccc(C(O)(C(F)(F)F)C(F)(F)F)cc1` + CCOc1ccccc1-n1c(C(C)N2CCN(C(=O)COc3ccc(Cl)cc3)CC2)nc2ccccc2c1=O [erastin], the relative cell viability is 0.45.

As for `COc1ccc(CN2CCNCC2)c(OC)c1OC` [Trimetazidine dihydrochloride] + CCOc1ccccc1-n1c(C(C)N2CCN(C(=O)COc3ccc(Cl)cc3)CC2)nc2ccccc2c1=O [erastin], the relative cell viability is 0.55.

As for `CCCCCCCCCCCCCCCC(=O)NCCO` [Palmidrol] + CCOc1ccccc1-n1c(C(C)N2CCN(C(=O)COc3ccc(Cl)cc3)CC2)nc2ccccc2c1=O [erastin], the relative cell viability was 0.938.

Turning to `CC1=C(C)C(=O)C(C(CCCCCC(=O)O)c2ccccc2)=C(C)C1=O` (configuration not stated) [Seratrodast] + CCOc1ccccc1-n1c(C(C)N2CCN(C(=O)COc3ccc(Cl)cc3)CC2)nc2ccccc2c1=O [erastin], the relative cell viability is 0.567.

For the compound `CC(C)(C)c1ccc(-c2nc3ccccc3[nH]2)cc1` + CCOc1ccccc1-n1c(C(C)N2CCN(C(=O)COc3ccc(Cl)cc3)CC2)nc2ccccc2c1=O [erastin], the relative cell viability was found to be 0.295.

For `NC(=O)c1cnccn1` [Pyrazinamide] + CCOc1ccccc1-n1c(C(C)N2CCN(C(=O)COc3ccc(Cl)cc3)CC2)nc2ccccc2c1=O [erastin], the relative cell viability came to 0.948.

As for `C[C@H](CCC(=O)O)[C@H]1CC[C@H]2[C@@H]3C[C@H](O)[C@@H]4C[C@H](O)CC[C@]4(C)[C@H]3CC[C@]12C` [Hyodeoxycholic acid] + CCOc1ccccc1-n1c(C(C)N2CCN(C(=O)COc3ccc(Cl)cc3)CC2)nc2ccccc2c1=O [erastin], the relative cell viability was determined as 0.881.

With `C[C@@H]1O[C@@H](O[C@H]2[C@H](Oc3cc(O)c4c(c3)O[C@H](c3ccc(O)cc3)CC4=O)O[C@H](CO)[C@@H](O)[C@@H]2O)[C@H](O)[C@H](O)[C@H]1O` [Naringin] + CCOc1ccccc1-n1c(C(C)N2CCN(C(=O)COc3ccc(Cl)cc3)CC2)nc2ccccc2c1=O [erastin], the relative cell viability worked out at 0.632.
